The full list was thinned out, with hits kept by preference.
Cycloheximide cs – affects cycloheximide protein synthesis inhibition readout, counter-screen | cell reporter, cycloheximide protein synthesis inhibition counterscreen | max response, % | actives 12% (n = 300,000); in the data active means max response mostly above about 13%, no sharp cut-off; inactive means mostly below about 14%; further: read at 38.3 µM for the half of the compounds with a filed dose; 0% is about no effect
Sm TGR inh – S. mansoni TGR enzyme inhibition. purified TGR, DTNB reduction, TNB absorbance 405 nm. Potency, µM (top dose mostly 114 µM), without a hit: at the highest dose activity change, negative = inhibition, usual class: inhibitors. Q962Y6. actives 3% (n = 360,000); further: potency means the concentration at half of the fitted maximal effect; on the % scale 0 is the no-effect control and ±100 the full control effect; nearly all actives have a fitted effect of over 60% in size
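Kinetic colorimetric format: TGR-catalysed, NADPH-driven DTNB reduction monitored via TNB absorbance. Enzyme dispensed at 20 nM; compound exposure 15 min at room temperature before reaction start.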
Shiga inhibitor – blocks Shiga toxin action in Vero cells; AID 2315; inhibition, % at 38.7 µM; Vero cells, Shiga toxin protein synthesis inhibition reporter; actives 9.2% (n = 290,000); in the data active means inhibition mostly above about 28%, no sharp cut-off; inactive means mostly below about 43%; further: 0% is about no effect
Tb PYK inh – T. brucei pyruvate kinase inhibition; Q57TT1; TbPYK enzyme, Kinase-Glo Plus ATP luminescence, 45 min; Potency, µM (top dose mostly 76.8 µM), for inactives: at the top dose activity, negative = inhibition, most hits filed as inhibitors; actives 0.12% (n = 410,000); AID 624173; further: potency means the concentration at half of the fitted maximal effect; on the % scale 0 is the no-effect control and ±100 the full control effect; nearly all actives have a fitted effect of over 50% in size
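T. brucei PYK with substrate was exposed to pin-transferred compounds across a concentration series, then started with 130 uM ADP (final). After 45 min at room temperature, Kinase-Glo Plus luminescence was read, normalized and curve-fitted.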
FBPA Giardia inh – inhibitors of Giardia lamblia fructose-1,6-bisphosphate aldolase; A8B2U2; purified Giardia FBPA; Potency, µM (top dose mostly 59.6 µM), without a hit: at the top dose activity, negative = inhibition, most hits filed as inhibitors; actives 0.71% (n = 290,000); further: potency means the concentration at half of the fitted maximal effect; on the % scale 0 is the no-effect control and ±100 the full control effect; nearly all actives have a fitted effect of over 55% in size
Target sequence (A8B2U2 whole entry, looked up): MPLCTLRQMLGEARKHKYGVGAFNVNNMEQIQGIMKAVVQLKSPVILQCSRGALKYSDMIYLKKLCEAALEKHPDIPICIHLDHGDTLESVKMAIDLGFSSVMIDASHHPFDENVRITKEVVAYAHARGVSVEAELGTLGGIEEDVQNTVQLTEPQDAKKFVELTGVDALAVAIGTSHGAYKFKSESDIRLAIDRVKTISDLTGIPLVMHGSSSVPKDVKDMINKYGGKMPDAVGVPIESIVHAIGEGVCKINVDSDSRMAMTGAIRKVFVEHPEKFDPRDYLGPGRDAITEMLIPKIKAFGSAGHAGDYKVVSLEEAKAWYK
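Giardia FBPA (40 nM reagent) was preincubated 10 min at RT with compound (up to 57.5 uM final), then substrate plus GAPDH/TPI/NAD/arsenate coupling system with diaphorase/resazurin was added; resorufin fluorescence (525/598 nm) was read after 20 min.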
LmPK inhibitor – blocks Leishmania mexicana pyruvate kinase activity; actives 0.37% (n = 290,000); purified LmPK, Kinase-Glo ATP luminescence, 1 h; Q27686; Potency, µM (highest dose often 57.5 µM), for the others: at the top dose activity change, negative = inhibition, actives largely listed as inhibitors; further: potency means the concentration at half of the fitted maximal effect; on the % scale 0 is the no-effect control and ±100 the full control effect
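ATP generated from ADP (0.1 mM) and PEP (0.5 mM) by 0.1 nM LmPK over 1 h at room temperature (pH 7.2 imidazole buffer) was detected by coupled luciferase luminescence. Values were normalized to uninhibited and no-enzyme wells.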
* marks the source's active call; other numbers are inactive results; ? = inconclusive; / = no result shown; + = active, no number; [ ] = remark or other dose. Unless noted, the call rests on the fitted dose curve; in most records, active means well fitted curve in the direction sought with a large enough effect; inconclusive means small, poorly fitted or top-dose-only effect, or another doubt; inactive means no such curve, though single readings can be large; an effect the other way counts as inactive or inconclusive.

SMILES | Cycloheximide cs | Sm TGR inh | Shiga inhibitor | Tb PYK inh | FBPA Giardia inh | LmPK inhibitor
COc1ccc(NC(=O)CN(C)CC(=O)N2CC(=O)Nc3ccccc32)cc1 | / | / | / | 0% | / | /
COc1ccc2cc3cc(C(=O)NC4CC4)sc3nc2c1 | 48* | 3% | 57* | -4% | 13% | 2%
Cc1ccc(-n2cc(C(=O)c3ccc(F)cc3)nn2)cc1Cl | 37* | 0% | 75* | 8% | 0% | -9%
CCOc1ccccc1N(C)S(=O)(=O)c1ccc2c(c1)CCN2C(=O)CCC(=O)O | -3 | -6% | -5 | 14% | 3% | 1%
COc1ccc2ccc(OC)c(/C=N/NC(=O)c3cc4ccccc4o3)c2c1 | / | / | / | -6% | / | /
NCCC[C@@H](CC(=O)N[C@@H]1CCCC[C@H]1C(=O)N[C@H](CC(=O)N[C@@H](CCC(=O)O)CC(=O)O)Cc1c[nH]c2ccccc12)NC(=O)C[C@H](Cc1ccccc1)NC(=O)[C@@H]1CCCC[C@H]1N | / | / | / | / | -25% | /
CCC(=O)N(CCC(c1ccco1)C(C)C)Cc1ccccc1 (configuration not stated) | -1 | 0% | -4 | -5% | 12% | 9%
COCCNc1ncnc2ccc(-c3c(C)noc3C)cc12 | / | / | / | / | -1% | /
Cc1ccc(NC(=O)O/N=C/c2ccc(Br)cc2)cc1 | 11* | 0% | 37 | -13% | 3% | 0%
CCOc1ccc(N=CC2=C(O)CC(C)(C)CC2=O)cc1 | -3 | -5% | 189* | 2% | 6% | 0%
CN(C)c1ccc(/C=N/NC(=O)C(=O)N2CCCCCC2)cc1 | 26* | 7% | 47 | -8% | 2% | 1%
CS(=O)(=O)N1N=C(c2ccccc2)CC1c1cccs1 (configuration not stated) | 1 | -1% | 15 | -4% | 1% | 0%
O=C(Cc1cccs1)N1CCN(c2nc(-c3ccc(Cl)cc3)cs2)CC1 | -5 | -15% | -5 | -17% | -12% | 2%
O=C(CCSc1ccc(Cl)cc1)c1cccs1 | 12* | 2.2µM* | 24 | 1% | -3% | 0%
CN(Cc1ccccc1)C(=O)[C@H]1CCC(=O)N1Cc1ccco1 | -3 | 16µM* | -16 | -18% | 1% | 6%
CCCCN1CCC(=O)C(C(=O)OCC)=C1C(=O)OCC | / | / | / | -2% | / | /
COc1cccc(-c2onc3ccc(C4(C)OCCO4)cc23)c1 | 26* | 5% | 31 | 2% | 1% | -3%
Cc1nc(SC2CC(=O)N(c3ccccc3)C2=O)n[nH]1 (configuration not stated) | 10 | / | 17 | -7% | ? | -2%
COC(=O)C1=C(C(=O)OC)[C@@H]2N(Cc3ccccc3)c3ccccc3[C@@]23C[C@@H](C(=O)OC)N(S(=O)(=O)c2ccc([N+](=O)[O-])cc2)C3=N1 | / | / | / | / | 3%[12.9 µM] | -8%[11.5 µM]
COC(=O)N1CCC2(CCCN(Cc3ccc(C#N)cc3)C2)CC1 | / | / | / | 0% | -6% | /
CC(=O)NN1C(=O)/C(=C/c2ccc(Br)o2)SC1=S | -1 | 25µM* | -10 | ? | ? | 21%
COc1ccc(NC(=O)CSC2=Nc3ccccc3C3=NC(CC(=O)NCc4ccc5c(c4)OCO5)C(=O)N23)cc1 (configuration not stated) | / | -1% | / | 5% | / | /
CC1(C)C2CC=C(/C=N/NC(=O)c3ccccc3O)C1C2 (configuration not stated) | 8 | -14% | 36* | 0% | -1% | -1%
CN1OC[C@@H]2CN(Cc3cc(Cl)cc(Cl)c3)[C@H](c3cccc(Br)c3)C[C@@H]21 | / | / | / | 4% | / | /
CC(C)CC(=O)Nc1ccc(S(=O)(=O)Nc2cc3c(cc2N2CCOCC2)n(C)c(=O)c(=O)n3C)cc1 | / | -25% | / | -5% | / | /
SMILES | Cycloheximide cs | Sm TGR inh | Shiga inhibitor | Tb PYK inh | FBPA Giardia inh | LmPK inhibitor
COc1cccc(C(c2sc3nc(-c4ccco4)nn3c2O)N2CCN(c3ccccc3F)CC2)c1 (configuration not stated) | / | 9% | / | -2% | / | /
O=c1[nH]c(=S)n(C2CC2)c(O)c1/C=N/Nc1ccccc1 | 24* | 20µM* | 65* | -9% | ? | 2%
Cc1ccc(-n2c(CNCc3ccc(F)cc3)nc3ccccc3c2=O)cc1 | 15* | -10% | 14 | -17% | -22% | -1%
COc1ccccc1N1CCN(Cc2ccc(O)c3ncccc23)CC1 | 21* | 50µM* | 20 | -3% | ? | -6%
CCCCC(=O)N(C)c1c(CC)nc2c(OCCOc3ccccc3)cccn12 | / | / | / | -8% | / | /
Cc1ccc(Sc2ccc(N3CCCC(C(=O)Nc4ccc(F)c(Cl)c4)C3)nn2)cc1 (configuration not stated) | / | 8% | / | 0% | / | /
COc1cccc(NC(=O)NC2CCCCCCC2)c1 | 50* | 5% | 155* | -2% | -5% | 9%
Cc1ccc(NC(=O)Nc2nnc(N(C)Cc3ccccc3)s2)cc1 | / | 5% | / | -3% | / | /
COc1cccc(-c2cc(C(=O)N/N=C/c3ccco3)c3ccccc3n2)c1 | 26* | -4% | 67* | -14% | -1% | -3%
COc1ccc(CCN2C(=O)CC(Nc3ccc(N4CCOCC4)cc3)C2=O)cc1OC (configuration not stated) | 8 | 20µM* | 11 | -19% | 11% | 1%
N#Cc1c(Nc2ccccc2)sc(C(=O)c2ccccc2)c1N | 8 | 1% | 12 | -6% | 2% | 0%
CSc1ccc(Cl)c(C(=O)NC2CCCC2)c1 | -3 | ? | 10 | 1% | 4% | 0%
COc1ccccc1N1CCN(C(c2cc3cc(C)ccc3[nH]c2=O)c2nnnn2C2CCCC2)CC1 (configuration not stated) | -8 | ? | -6 | 0% | ? | 3%
COc1ccc(/C(N)=N/OC(=O)CSc2ccc(C)cc2)cc1 | -2 | 5% | -7 | -18% | -4% | -3%
O=C(CNC1CCCCC1)Nc1cccc(C(F)(F)F)c1 | -1 | 0% | -11 | -17% | 10% | -2%
CCOC(=O)Cc1csc(NC(=O)/C=C\c2ccccc2)n1 | 32* | 4% | 53* | 5% | -9% | 1%
CCNc1cc(S(=O)(=O)C(F)(F)F)ccc1N | 6 | -7% | 14 | 0% | -27% | 1%
COc1cc(/C=C/c2[nH]c(=O)[nH]c(=O)c2[N+](=O)[O-])cc(OC)c1O | -3 | -35% | -8 | -4% | -17% | -2%
COc1ccccc1CCC(=O)Nc1nc2ccccc2[nH]1 | 40* | 8% | 69* | -1% | -1% | 1%
O=C(N/N=C/c1cc(Br)c(O)c(Br)c1O)c1ccc2c(c1)OCCO2 | 29* | ? | 73* | -1% | -19% | 7%
Oc1ccc(N2Cc3ccccc3C2)cc1 | 20* | 22µM* | 15 | -11% | -23% | -14%
CCC(=O)Nc1nnc(-c2cccs2)s1 | 14 | / | 9 | -5% | 5% | -2%
